According to ChEMBL document CHEMBL3988442, “University of Dundee, Small-Polar-MMV Screening Library” (2021):
The whole screen tested about 69,000 compounds, of which about 950 (1.4%) showed an effect of 50% or more. What follows is part of a selection rich in strong results, with near analogues and random picks from the rest.

Tested on: Mycobacterium tuberculosis
Assay: Cornell M. t heat shock assay; note: in the data most compounds retested in dose-response had high values
Type: functional, organism-based
Design: dose or concentration left out as unconfirmed

SMILES | Percent Effect [%]
CC(=O)Nc1nc(C(=O)NCc2ccc(N3CCCCCC3)nc2)cs1 | 8.395
Cc1ccc(Cl)cc1N1CCC(CNC(=O)CCn2ccnc2)C1 (configuration not stated) | 172.3
Cc1nc(CN2CCO[C@H]3[C@@H](OCc4cccnc4)CC[C@@H]32)cs1.O=C(O)C(F)(F)F.O=C(O)C(F)(F)F | -27.98
COc1cc(CNCC(O)c2ccc(C)cc2)cc2c1OCO2.Cl (configuration not stated) | -8.52
COc1ccc2[nH]cc(C(=O)N3CC[C@H](CO)[C@@H](O)C3)c(=O)c2c1 | -0.5763
COc1ccc(F)c(CN(CCCn2ccnc2)Cc2ccc(C)s2)c1.O=C(O)CC(O)(CC(=O)O)C(=O)O | 102.4
Cc1ncc2c(n1)CCCC2NC(=O)c1ccncc1 (configuration not stated) | -6.944
c1cc(-c2nc(CN3CCn4c(nnc4C4CC4)C3)cs2)cs1 | 159.7
Br.COc1ccc(C(=O)CN(C2=NCCCCC2)c2ccccc2)cc1 | 22.41
CC(C)Oc1cccc(CN2CCC(c3n[nH]c4ncccc34)CC2)c1 | -24.22
CCC(=O)N1CCC2(CC1)c1nc[nH]c1CCN2S(C)(=O)=O | -7.001
Cc1cnn(CC2CN(Cc3nccn3CC(F)(F)F)CCO2)c1 (configuration not stated) | -15.97
Cc1cc(NCc2cccc(C#N)c2)ccc1C(N)=O | -8.044
COc1cccc(-c2nc(CNCCn3cccn3)cs2)c1 | 90.69
CCN(C)C(=O)c1cnc(-c2noc3cc(N4CCCCC4)ccc23)s1 | 85.74
NC(=O)Cc1ccc(OCc2noc(C(=O)N3CCCC3)n2)cc1 | -10.23
Cc1nc(CCN)cc(N2CCC(O)(c3ccc(Cl)cc3)CC2)n1 | -16.16
CCN1CCc2c(sc3c2C(=O)NC(/C=C\c2ccccc2)N3)C1 (configuration not stated) | -24.35
CN1CCCC(c2cncc(C(=O)NCc3ccccc3Cl)n2)C1.O=CO (configuration not stated) | 5.616
O=C(O)C(F)(F)F.O=C(O)C(F)(F)F.O=C1CC[C@]2(CC[C@@H](NCc3cccnc3)CC2)N1Cc1ccccc1 | -11.79
CN(C)c1ccnc(C2CCCN2)n1.Cl (configuration not stated) | -9.101
Cl.O=C(c1ccccc1Cl)N1CCN(CCc2ccccn2)CC1 | -2.792
O=C(O)C(F)(F)F.O=C(O)C(F)(F)F.c1cc(CN2CCc3ncc(CN4CCCCC4)n3CC2)cs1 | -20.06

SMILES | Percent Effect [%]
CC(C)CCN1CCc2cc(C(=O)N(C)C)c(NCC3CC3)nc2CC1.O=C(O)C(F)(F)F.O=C(O)C(F)(F)F | -33.33
Cc1ccc(CN(CCCn2ccnc2)Cc2c[nH]cn2)s1.O=C(O)CC(O)(CC(=O)O)C(=O)O | -3.628
Cc1nc(C)n(CC2CCCN2Cc2cn3c(C)cccc3n2)n1 (configuration not stated) | -6.121
CN(C)C(=O)c1cn[nH]c1C1CCCN1Cc1nccn1C.O=CO (configuration not stated) | -23.16
O=C(NC1CCC1)[C@@H]1C[C@@H]2CCN(Cc3cccs3)C[C@@H]2O1.O=C(O)C(F)(F)F | 3.012
O=C1CN(Cc2nnc(-c3ccc(Br)cc3)o2)CCN1 | 1.317
O=C(NC1CCCCC1)N1CCc2onc(COc3cccnc3)c2C1.O=C(O)C(F)(F)F | 9.654
COc1ccc(CC(=O)N2CCN(c3nccn3C)CC2)cc1.Cl | 6.481
COCCN1CCCC1c1ccnc(-c2ccccc2)n1 (configuration not stated) | 20.75
c1ccc(Cc2nc(CNCCn3cccn3)cs2)cc1 | 96.34
O=C(c1ccccc1)N1C[C@@H]2CC[C@H](C1)N(S(=O)(=O)c1cccnc1)C2 | -19.46
CN1C(=O)CC(N(C)Cc2nc3ccccc3c(=O)[nH]2)C1=O (configuration not stated) | 15.14
COc1ccc(-c2cc3nn(CC(=O)NC(C)C)c(=O)n3c(C)n2)cc1 | 21.42
Cc1ccnc(NCCSc2nccn2C)n1 | 9.062
COc1c(CNC(c2nccn2C)C(C)C)c(C)nn1C (configuration not stated) | 2.612
CN(C)C(=O)CNC(=O)c1ccc2ccc(N(C)CC3CC3)n2c1 | 51.54
CCCc1nc(N2CCCCCC2)c2c(n1)c(C)nn2CC | 50.35
NC(=O)N1CCC2(CC1)CN(Cc1cccnc1)C(=O)CO2.O=C(O)C(F)(F)F | -31.58
Cl.NC(=O)COc1ccc(CNCc2ccc(F)cc2)cc1 | -18.87
CCCS(=O)(=O)NCc1ncc(C)c(OC)c1C | 51.82
C[C@H]1CN(c2ccccn2)C[C@@]12CCN(Cc1cccnc1)C2=O.O=C(O)C(F)(F)F.O=C(O)C(F)(F)F | -8.389
CN1C[C@H]2C[C@H](C(=O)Nc3cccnc3)[C@@H](C1)O2 | -0.0821
COCCNC(=O)CCc1c(C)nn(-c2nc(C)c(C)c(=O)[nH]2)c1C | 37.18

SMILES | Percent Effect [%]
COC[C@H]1CC[C@@H]2[C@@H](CCN2Cc2ccccn2)O1.O=C(O)C(F)(F)F.O=C(O)C(F)(F)F | -12.12
CC1(C(=O)N2CCOCC2)CN(Cc2ccccc2F)CCO1 (configuration not stated) | 10.07
COc1ccc(C[C@H]2CN(Cc3ccoc3)CC[C@H]2OC)cc1.O=C(O)C(F)(F)F | 23.61
O=C(O)C(F)(F)F.c1csc(CN2Cc3nccn3CC(Cn3cncn3)C2)c1 (configuration not stated) | -12.15
Cl.NC1CCc2nc(-c3cccnc3)nc(Nc3ccc(F)cc3)c2C1 (configuration not stated) | 99.91
CCc1ccc(CN(CCCn2ccnc2)Cc2ccc(C)s2)o1.O=C(O)CC(O)(CC(=O)O)C(=O)O | 103.6
CCN(CC)c1ccc(NS(=O)(=O)c2cncc(F)c2)cn1 | -17.45
CC(C)c1cc(N(C)Cc2noc(C3CCCC3)n2)n2nccc2n1 | 67.06
Cn1cc(CN2CCC(F)(F)C3(CCN(c4ncccn4)C3)C2)cn1.O=C(O)C(F)(F)F.O=C(O)C(F)(F)F (configuration not stated) | -18.65
COCCN1C[C@@H]2[C@@H](OC)CCN(Cc3cccs3)[C@@H]2C1.O=C(O)C(F)(F)F.O=C(O)C(F)(F)F | -45.94
O=C(CN1CCCC(c2ccn[nH]2)C1)Nc1nncs1 (configuration not stated) | 98.23
OC(CN1CCN(CC2CC2)CC1)c1ccc(Br)cc1 (configuration not stated) | 6.961
COc1ccc(CN2CCCC3(CCN(c4ccsc4)C3=O)C2)cc1.O=C(O)C(F)(F)F (configuration not stated) | 27.7
COC(C(=O)NCc1c(C)nc2cc(=O)[nH]n2c1C)c1ccccc1 (configuration not stated) | 5.148
Cc1ncc(CN2CCc3c(nc(-c4ccccn4)[nH]c3=O)C2)n1C | 8.847
COc1cccc(-c2cccc(-c3ccn(CC4COCCO4)n3)c2)n1 (configuration not stated) | -12.43
CNC(=O)CC1CCN(Cc2nc(-c3cccc(Cl)c3)oc2C)CC1 | 52.75
COc1ccc(NC(=O)Cn2nc(C)c(C)cc2=O)cc1 | 2.037
CN1C(=O)CC(c2cnn(C)c2)C12CCN(C(=O)c1ccncc1)CC2.O=C(O)C(F)(F)F (configuration not stated) | -21.56
c1ccc(Oc2ncccc2CNCc2ccccn2)cc1 | 69.15
Cc1ccc(CNC2CC3(CCN(CCO)CC3)c3ccccc32)s1.O=C(O)C(F)(F)F.O=C(O)C(F)(F)F (configuration not stated) | 0.5733
CCN1CCOCC2(CCCN(C(=O)c3conc3C)C2)C1.O=C(O)C(F)(F)F (configuration not stated) | -3.777
COC[C@]12COC[C@H]1CN(Cc1ccc3c(c1)OCO3)C2.O=C(O)C(F)(F)F | -2.808

SMILES | Percent Effect [%]
CCN(C(=O)C(C)S(=O)(=O)Cc1nc(C)no1)c1ccccc1 (configuration not stated) | -1.269
CCc1nnc2n1CCN(Cc1ncc(-c3ccccc3)o1)C2 | 76.57
COc1cccc(Nc2nc(C3CCNCC3)c3sc(C)c(C)n23)c1.Cl | 44.92
O=C(N1CCCC1)N1CCC[C@]2(C[C@@H](Oc3ncccc3F)CO2)C1.O=C(O)C(F)(F)F | -4.547
O=C(NCc1ccc(F)cc1)C1CCCN(c2ccc3nncn3n2)C1 (configuration not stated) | -16.16
Cc1noc(C)c1CN1C[C@H]2CN(Cc3cccc(F)c3)C[C@H]2C1.O=C(O)C(F)(F)F.O=C(O)C(F)(F)F | 1.076
CCNc1ccnc(N2Cc3cnc(CC(C)C)nc3C2)n1 | 35.37
Cc1cc(N2CCCC2c2nnc3n2CCCCC3)nc(N)n1 (configuration not stated) | -8.114
COCCNC(=O)c1cccnc1Oc1ccc(Cl)cc1 | 50.01
COCC1CN(c2ncc(F)cn2)Cc2cnn(C)c21.O=C(O)C(F)(F)F.O=C(O)C(F)(F)F (configuration not stated) | 9.404
Fc1ccc(CN2CC[C@H]3O[C@@H](COCC4CCOCC4)CC[C@H]32)cc1.O=C(O)C(F)(F)F | -16.61
COc1ccc2nnc(C(=O)NCC3CCCC3)nc2c1 | 44.72
COCc1ncn2c1CN(C(=O)c1ccc3ccccc3n1)CC2.O=C(O)C(F)(F)F | -56.59
Cc1ncsc1C(=O)N1CCCCC1c1cc2nc(C)c(C)c(O)n2n1 (configuration not stated) | -18.91
CS(=O)(=O)N1CCCC1c1cccc(Cc2ccccc2F)n1 (configuration not stated) | -7.758
CCN(CC)c1nc(Nc2cccc(C(C)O)c2)nc2ccccc12 (configuration not stated) | 99.47
CCOc1ccccc1CNC(=O)Cn1ccc2c(C)nn(C)c2c1=O | 9.293
CN(C)C(=O)c1nn(C)c2c1CN(Cc1ccc(F)cc1)C2.O=C(O)C(F)(F)F | -35.3
CCO[C@@H]1CC[C@H]2[C@H]1OCCN2Cc1ccoc1.O=C(O)C(F)(F)F | 1.857
CCCc1cc(=O)[nH]c(-c2cccc(CN3CCCCCC3)c2)n1 | -11.64
CC(=O)N1CCC(c2nccnc2Nc2cnccn2)CC1 | 19.92
CNC(=O)NC(=O)CN1CCN(CC2CC2)c2ccccc21 | 34.37
CCCC(NC(=O)c1ccccn1)c1nnc2ccccn12 (configuration not stated) | -4.17
